Giardia killer: Giardia lamblia killing; Giardia lamblia trophozoite viability; activity change, % at 7.66 µM, hits read low; actives 0.15% (n = 340,000); AID 540267; in the data active means activity change below about -80%; inconclusive means between about -30% and that limit;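 further: parasites exposed to compound for two days anaerobically before the ATP read; on the % scale 0 is the no-effect control and ±100 the full control effect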
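Killing of trophozoites was scored by loss of ATP luminescence after a 48 hrs anaerobic exposure to compounds at 37 deg C, using 100 cells per well.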
ATXN viability: reduces viability in counter-screen for ATXN expression inhibitors; Potency, µM (series often up to 56.7 µM), actives largely listed as cytotoxic; S2 cells (HEK-293 line with an ATXN2-luciferase reporter) viability, CellTiter-Fluor protease fluorescence, 24 h; AID 651635; actives 0.49% (n = 400,000); further: potency means the concentration at half of the fitted maximal effect; nearly all actives have a fitted effect of over 40% in size
uPA surface inh: inhibitors of cell surface uPA generation | cell surface uPA generation assay, qHTS | Potency, µM (series often up to 38.3 µM), for inactives: top-dose activity change, negative = inhibition, usual class: inhibitors | actives 0.31% (n = 330,000) | AID 540303; active means well fitted inhibition curve with a large enough effect; inconclusive means small, poorly fitted or top-dose-only effect; inactive means no such curve, though single readings can be large or run the other way; tested in mouse RAW 264.7 cells; further: potency means the concentration at half of the fitted maximal effect; on the % scale 0 is the no-effect control and ±100 the full control effect; nearly all actives have a fitted effect of over 55% in size
ATXN2 expr inh: inhibitors of ATXN2 expression. HEK-293 ATXN2-luciferase reporter, luminescence, 24 h. Potency, µM (doses to about 57 µM), without a hit: at the highest dose activity change, negative = inhibition, usual class: inhibitors. actives 0.72% (n = 360,000). AID 1745845; further: potency means the concentration at half of the fitted maximal effect; on the % scale 0 is the no-effect control and ±100 the full control effect; nearly all actives have a fitted effect of over 55% in size
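qHTS (up to 57 uM final) was run with 24 h compound exposure of reporter cells at 37 °C. Each well was multiplexed: SteadyGlo luminescence measured ATXN2-luciferase expression after a fluorogenic Gly-Phe-AFC viability readout (25 uM final).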
HepG2 tox: kills HepG2 cells in TGF-b inhibitor counter-screen. actives 0.76% (n = 410,000). Potency, µM (series often up to 46.1 µM), for the others: at the highest dose activity change, negative = cytotoxicity, most hits filed as cytotoxic. AID 588856. HepG2 CAGA-GFP viability, ATP luminescence, 18 h; further: potency means the concentration at half of the fitted maximal effect
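HepG2 CAGA-GFP cells (1000/well, DMEM with 1% FBS) received compound, then TGF-beta at 500 pg/mL final, and were incubated 18 hours at 37 degrees C. Viability was read by CellTiter-Glo luminescence. Media-only wells were set as complete cell-killing and DMSO as no toxicity.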
TGFb inhibitor: inhibitors of TGF-b signaling | HepG2 CAGA-GFP TGF-b/SMAD3 reporter, GFP fluorescence, 18 h; TGF-beta stimulated, 500 pg/mL final | Potency, µM (top dose mostly 46.1 µM), without a hit: top-dose activity, negative = inhibition, usual class: inhibitors | actives 1.2% (n = 410,000) | AID 588855; further: potency means the concentration at half of the fitted maximal effect; on the % scale 0 is the no-effect control and ±100 the full control effect; nearly all actives have a fitted effect of over 65% in size
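Using HEPG2 CAGA-GFP reporter cells at 1000 cells/well, we pinned test compounds, stimulated with recombinant TGF-beta (500 pg/mL final) and measured total well GFP after 18 h.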
* hit, by the source's call; i = inactive; ? = inconclusive; · = not tested or not shown. An excerpt weighted towards active compounds, which were near 2.6% of everything screened. Unless noted, the call rests on the fitted dose curve; in most records, active means well fitted curve in the direction sought with a large enough effect; inconclusive means small, poorly fitted or top-dose-only effect, or another doubt; inactive means no such curve, though single readings can be large; an effect the other way counts as inactive or inconclusive.

SMILES	Giardia killer	ATXN viability	uPA surface inh	ATXN2 expr inh	HepG2 tox	TGFb inhibitor
CCSc1nnc(NC(=O)[C@@H](NC(=O)c2cccc(C)c2)C(C)C)s1	3	i	-9%	4%	9%	-8%
O=C(Cn1cc(C(=O)C(F)(F)F)c2ccccc21)Nc1ccccc1F	-2	?	?	-45%	11µM*	9%
CCN(CC)CCOc1ncnc2c1oc1ccccc12	-8	i	-1%	-4%	-3%	-4%
CN(C)c1ccc(/C=C/c2ccnc3c(-c4ccccc4)cccc23)cc1	·	·	·	·	-20%	15%
COc1ccc(-n2cc(C(=O)O)c3ccccc3c2=O)cc1	18	i	-3%	-5%	2%	8%
CCOc1ccc(N2CC(c3nc4ccccc4n3CCCOc3ccccc3)CC2=O)cc1 (stereo not drawn)	·	·	·	?	-8%	11µM*
COc1ccc(S(=O)(=O)Nc2ccc3c(c2)CCC3)cc1	10	i	1%	-18%	-31%	11µM*
O=C(O)CCC(=O)N1CCN(Cc2ccc3c(c2)OCO3)CC1	31	i	1%	4%	-4%	15%
O=[N+]([O-])c1ccc(/C=C2\C=Cc3ccccc32)cc1	·	·	·	·	-9%	3%
C/C(=N\NC(=O)c1ccc(O)cc1)c1ccc(N2CCOCC2)cc1	22	i	-1%	-16%	8%	13%
C=C1C=C(C)n2ncc(C(=O)Nc3ccc(F)cc3F)c2N1	·	·	·	·	5%	12%
O=C(Nc1cccc(Cl)c1)c1c(NC(=O)C(F)(F)F)sc2c1CCCC2	·	?	·	-45%	11µM*	?
Cc1ccc(/C=C/C(=O)Nc2ccc([N+](=O)[O-])cc2)o1	2	i	1%	44%	-7%	?
O=C(CSc1nnc2ccccn12)NCCc1ccc(F)cc1	-5	i	1%	10%	-3%	0%
Cc1cnc2ccccc2c1C	·	·	·	·	-6%	-17%
O=S(=O)(Nc1ccc(C(O)(C(F)(F)F)C(F)(F)F)cc1)c1ccc(Cl)c2nonc12	·	·	·	18µM*	20µM*	?
COc1ccc(NC(=O)C2CCCN(c3nnc(C)c4c(C)n(-c5ccccc5)nc34)C2)cc1Cl (stereo not drawn)	·	11µM*	·	13µM*	18µM*	16µM*
Cc1ccc(NC(=O)CSc2n[nH]c(-c3ccc(F)cc3)n2)cc1F	·	·	·	·	-42%	11µM*
O=C(Nc1ccc(F)c(F)c1)c1cc(S(=O)(=O)NC2CCCC2)ccc1F	·	·	·	·	-16%	?
O=C(CNC(=O)c1ccco1)N=Nc1c(O)n(CCc2ccccc2)c2ccccc12	2	?	1.1µM*	·	-1%	?
Cc1cc(C)c2sc(N(CCCN(C)C)C(=O)c3ccc(Br)s3)nc2c1	-3	11µM*	-17%	8.9µM*	-78%	?
Cn1c(-c2ccccc2)c(/C=N/NC(=O)c2ccc(O)cc2)c2ccccc21	-7	?	3.5µM*	·	-16%	?
Cc1cc(C)cc(NS(=O)(=O)c2ccc3[nH]cc(C(=O)NC4CCCCC4)c(=O)c3c2)c1	·	?	·	?	11µM*	?
OC(c1cccnc1)c1ccc2c(c1)CN(Cc1ccc(-c3ccccc3Cl)o1)CCO2 (stereo not drawn)	·	i	·	·	·	·
Cc1cccc2c1c1ccc3c(c1n2C)C(=O)C=CC3=O	9	i	?	·	-37%	16µM*
